Measurements from paper PMC13541613, “GHT-SELEX demonstrates unexpectedly high intrinsic sequence specificity and complex DNA binding of many human transcription factors”.

Tests used:
Experiment in all cases: HT-SELEX; 20 mM HEPES pH 7, 140 mM KCl, 5 mM NaCl, 1 mM K2HPO4, 2 mM MgSO4, 100 uM EGTA, ZnSO4, 0.1% Tween20; room temperature, 1 h; high values mean tight binding
Details in all cases: protein: ivt; tags: eGFP (N-terminal); dsDNA, one strand shown
[1] = target: ZNF721 full-length (Homo sapiens, UniProt Q8TF20-2 1-923)
Method in brief: (§1)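 Bead-immobilised tagged transcription factor (full-length or DNA-binding-domain fragment), made in HEK293 lysate or cell-free extract, was incubated with a randomized 40-base DNA library. Binding was for 1 h at room temperature in HEPES/KCl low-stringency buffer with Tween20. After washing and heat elution, bound DNA was PCR-amplified over successive cycles and Illumina-sequenced (~3 million 60 bp reads per sample). Binding signal is a relative k-mer count in selected reads; higher means tighter binding.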

[2] = target: ZNF721 DBD1 (Homo sapiens, UniProt Q8TF20-2 29-461)
Method in brief: as §1

[3] = target: ZNF721 DBD2 (Homo sapiens, UniProt Q8TF20-2 395-923)
Method in brief: as §1

ZNF721 full-length, sequence (Q8TF20 other isoform, or with tags, fused parts or gaps): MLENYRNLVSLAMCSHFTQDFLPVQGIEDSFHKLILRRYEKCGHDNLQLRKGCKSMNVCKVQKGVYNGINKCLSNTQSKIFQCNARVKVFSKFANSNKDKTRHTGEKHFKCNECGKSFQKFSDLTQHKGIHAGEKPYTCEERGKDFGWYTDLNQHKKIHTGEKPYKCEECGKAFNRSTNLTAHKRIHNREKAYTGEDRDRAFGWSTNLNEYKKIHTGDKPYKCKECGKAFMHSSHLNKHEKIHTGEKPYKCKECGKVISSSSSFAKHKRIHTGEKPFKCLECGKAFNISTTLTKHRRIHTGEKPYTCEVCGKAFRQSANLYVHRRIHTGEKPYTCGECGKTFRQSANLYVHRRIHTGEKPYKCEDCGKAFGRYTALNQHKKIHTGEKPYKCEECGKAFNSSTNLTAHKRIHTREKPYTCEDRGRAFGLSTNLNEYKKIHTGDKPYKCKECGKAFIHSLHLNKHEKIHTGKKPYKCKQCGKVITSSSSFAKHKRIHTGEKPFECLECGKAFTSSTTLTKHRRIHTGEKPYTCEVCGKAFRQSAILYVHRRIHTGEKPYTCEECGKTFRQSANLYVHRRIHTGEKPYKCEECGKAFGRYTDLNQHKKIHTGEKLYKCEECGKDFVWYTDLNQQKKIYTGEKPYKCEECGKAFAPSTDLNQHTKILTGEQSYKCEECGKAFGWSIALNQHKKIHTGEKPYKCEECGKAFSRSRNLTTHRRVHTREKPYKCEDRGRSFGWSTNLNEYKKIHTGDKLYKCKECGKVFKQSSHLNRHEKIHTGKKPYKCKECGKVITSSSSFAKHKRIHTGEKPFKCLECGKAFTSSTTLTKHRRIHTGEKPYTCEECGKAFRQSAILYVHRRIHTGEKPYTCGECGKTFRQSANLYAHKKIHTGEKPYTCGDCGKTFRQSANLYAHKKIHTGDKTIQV
ZNF721 DBD1, sequence (Q8TF20 17-449): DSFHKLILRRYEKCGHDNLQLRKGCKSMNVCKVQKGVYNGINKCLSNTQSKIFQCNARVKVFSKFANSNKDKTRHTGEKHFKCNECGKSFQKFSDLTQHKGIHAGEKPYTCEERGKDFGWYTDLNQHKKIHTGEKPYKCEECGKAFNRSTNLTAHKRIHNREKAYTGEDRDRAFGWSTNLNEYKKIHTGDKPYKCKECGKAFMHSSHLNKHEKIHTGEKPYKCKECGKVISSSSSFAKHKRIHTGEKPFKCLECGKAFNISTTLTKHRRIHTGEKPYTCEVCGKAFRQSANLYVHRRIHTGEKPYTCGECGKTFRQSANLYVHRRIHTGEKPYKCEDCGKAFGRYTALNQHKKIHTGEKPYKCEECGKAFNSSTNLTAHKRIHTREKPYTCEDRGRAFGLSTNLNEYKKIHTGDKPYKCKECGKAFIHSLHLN
ZNF721 DBD2, sequence (Q8TF20 383-911): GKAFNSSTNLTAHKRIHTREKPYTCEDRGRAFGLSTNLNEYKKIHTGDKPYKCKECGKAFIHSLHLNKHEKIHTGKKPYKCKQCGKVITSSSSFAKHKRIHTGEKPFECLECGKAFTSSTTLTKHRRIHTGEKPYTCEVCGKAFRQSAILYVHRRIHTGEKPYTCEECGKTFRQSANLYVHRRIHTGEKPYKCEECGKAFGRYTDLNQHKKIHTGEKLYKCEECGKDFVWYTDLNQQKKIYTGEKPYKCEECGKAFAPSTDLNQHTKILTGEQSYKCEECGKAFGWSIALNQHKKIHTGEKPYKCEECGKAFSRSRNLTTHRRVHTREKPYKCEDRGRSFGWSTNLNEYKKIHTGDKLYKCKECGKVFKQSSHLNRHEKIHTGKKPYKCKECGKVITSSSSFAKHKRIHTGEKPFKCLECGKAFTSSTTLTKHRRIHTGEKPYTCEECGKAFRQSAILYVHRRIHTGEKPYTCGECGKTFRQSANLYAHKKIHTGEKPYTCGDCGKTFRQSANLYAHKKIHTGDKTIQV

| Sequence | binding signal [1] [relative 10-mer count] | binding signal [2] [relative 10-mer count] | binding signal [3] [relative 10-mer count] |
| --- | --- | --- | --- |
| TCCCCCCCCA | 0.116 | 0.005 | 0.00264 |
| GCTTTTTTCA | 0.21 | 0.076 | 0.0334 |
| AGGGTGGGTG | 0.158 | 0.0094 | 0.00515 |
| AGTGTTTCCA | 0.13 | 0.0113 | 0.284 |
| ACACCACCCC | 0.128 | 0.00394 | 0.00276 |
| CCCCCTTCCC | 0.122 | 0.00537 | 0.00264 |
| ACCCACCACC | 0.214 | 0.0104 | 0.00791 |
| AAAAAGCTCA | 0.112 | 0.0408 | 0.00407 |
| GCCCCCCACC | 0.171 | 0.00693 | 0.00455 |
| AGCAGTACCA | 0.118 | 0.0341 | 0.0533 |
| ACCGCCCCCC | 0.135 | 0.00642 | 0.00132 |
| CCCCGCCCAC | 0.202 | 0.00771 | 0.00407 |
| AAAACAGTAT | 0.105 | 0.00124 | 0.155 |
| AAAAGCTGCC | 0.103 | 0.0372 | 0.00108 |
| GCCCCCCCCA | 0.107 | 0.00261 | 0.00348 |
| ACCCCCACCC | 0.267 | 0.0108 | 0.0036 |
| CCTCACCCCC | 0.156 | 0.00683 | 0.0018 |
| AAGCTGCACC | 0.143 | 0.0827 | 0.0024 |
| ACCCCGACCC | 0.102 | 0.00284 | 0.0012 |
| CCCCTCCCTC | 0.159 | 0.00789 | 0.00336 |
| CCTCCCCCCA | 0.18 | 0.00761 | 0.0036 |
| GCCACCCCAC | 0.129 | 0.00472 | 0.00491 |
| CAACAAAGCA | 0.126 | 0.00101 | 0.145 |
| CCCACCCCGC | 0.212 | 0.0094 | 0.00336 |

| Sequence | binding signal [1] [relative 10-mer count] | binding signal [2] [relative 10-mer count] | binding signal [3] [relative 10-mer count] |
| --- | --- | --- | --- |
| AAAAAAGCAC | 0.158 | 0.0181 | 0.0367 |
| CGAAAAAAGC | 0.221 | 0.0584 | 0.0645 |
| CCCCCATCCC | 0.173 | 0.00638 | 0.00384 |
| CTCCCCCGCC | 0.118 | 0.0056 | 0.00216 |
| CGCCCCCCAC | 0.156 | 0.00679 | 0.00407 |
| AAAAAGCGTA | 0.178 | 0.0453 | 0.0266 |
| GCCCACCCAC | 0.168 | 0.0061 | 0.00983 |
| CCCCCCCCCG | 0.112 | 0.00303 | 0.00156 |
| CCCCCGCCCC | 0.312 | 0.0117 | 0.00372 |
| CAAAAAAGCA | 0.259 | 0.00725 | 0.17 |
| CCCAACCCAC | 0.149 | 0.0056 | 0.00515 |
| CCACCACCAC | 0.19 | 0.00688 | 0.00647 |
| CCCCCTACCC | 0.155 | 0.0072 | 0.003 |
| CCACCAACCC | 0.156 | 0.0067 | 0.00491 |
| CCCCCCCATC | 0.115 | 0.00358 | 0.00324 |
| CCCCAACACC | 0.114 | 0.00417 | 0.00324 |
| AGGGGGCGGG | 0.128 | 0.00463 | 0.0012 |
| AAAAAAAAGC | 0.653 | 0.113 | 0.125 |
| CCACCTCCCC | 0.278 | 0.0134 | 0.00336 |
| CCGCCGCCCC | 0.169 | 0.00546 | 0.00168 |
| CGCCCCCGCC | 0.132 | 0.00523 | 0.00216 |
| GGGGTGGGCA | 0.11 | 0.00381 | 0.00395 |
| CACCACCCCG | 0.135 | 0.00518 | 0.00312 |
| CCCCCGCCGC | 0.128 | 0.00436 | 0.00168 |

| Sequence | binding signal [1] [relative 10-mer count] | binding signal [2] [relative 10-mer count] | binding signal [3] [relative 10-mer count] |
| --- | --- | --- | --- |
| CGCCCCCCTC | 0.116 | 0.00422 | 0.00204 |
| AACAAGCAGT | 0.128 | 0.017 | 0.0905 |
| CACCCACCGC | 0.103 | 0.00463 | 0.00455 |
| CCACCGCCCA | 0.131 | 0.00477 | 0.00575 |
| CCCACCCCTA | 0.119 | 0.00431 | 0.00324 |
| CCTCCACCCA | 0.111 | 0.00505 | 0.00527 |
| AAAAAAAAAG | 0.384 | 0.0474 | 0.0982 |
| GTATGAAGCA | 0.171 | 0.261 | 0.00132 |
| CCCCACCCAA | 0.134 | 0.00431 | 0.00491 |
| CCCACCCAAC | 0.172 | 0.00679 | 0.0113 |
| CACCCCCCCC | 0.217 | 0.00789 | 0.00384 |
| CCCACCCACG | 0.141 | 0.00472 | 0.00551 |
| CCACCCTCCC | 0.246 | 0.0111 | 0.00467 |
| ACCGCCACCC | 0.111 | 0.00335 | 0.00192 |
| CACCCAACCC | 0.123 | 0.005 | 0.00252 |
| CGCCCACCAC | 0.138 | 0.00569 | 0.00384 |
| AAGGGGTGGG | 0.102 | 0.00546 | 0.00395 |
| AGGCAACACT | 0.174 | 0.00697 | 0.391 |
| ACCCCGCCAC | 0.107 | 0.00482 | 0.00264 |
| CACCCACCCG | 0.132 | 0.0039 | 0.00264 |
| CCCACCCGCC | 0.216 | 0.00794 | 0.00539 |
| AACCACCCCC | 0.106 | 0.00303 | 0.00276 |
| ACCCCCAACC | 0.12 | 0.00468 | 0.00479 |
| ACCCGCCCAC | 0.115 | 0.00413 | 0.00288 |

| Sequence | binding signal [1] [relative 10-mer count] | binding signal [2] [relative 10-mer count] | binding signal [3] [relative 10-mer count] |
| --- | --- | --- | --- |
| CCACCCCTAC | 0.112 | 0.00449 | 0.0036 |
| AGGGGAGGGG | 0.13 | 0.00665 | 0.00479 |
| CCATCCACCC | 0.109 | 0.00578 | 0.00467 |
| AAGCGTATCC | 0.108 | 0.0756 | 0.00863 |
| AGCAGCATAC | 0.146 | 0.00179 | 0.164 |
| CCCCCCCACA | 0.124 | 0.00491 | 0.00743 |
| CCGCCCCCAC | 0.178 | 0.00821 | 0.0036 |
| GGGAGGGGGA | 0.161 | 0.00752 | 0.00395 |
| CCCACCGCCC | 0.319 | 0.0135 | 0.00551 |
| ACCCTCCCCC | 0.176 | 0.00766 | 0.00575 |
| AAAAGCTGCA | 0.114 | 0.0533 | 0.00312 |
| CCCCCCAACC | 0.194 | 0.00651 | 0.00707 |
| ACCTCCCACC | 0.113 | 0.00578 | 0.00348 |
| AAAGCAGTAC | 0.156 | 0.0228 | 0.0905 |
| CCGCCCCTCC | 0.151 | 0.00624 | 0.00312 |
| CCACCGACCC | 0.107 | 0.00482 | 0.0036 |
| CCGCCCCCCG | 0.128 | 0.0039 | 0.0024 |
| AAAGCAGGGT | 0.272 | 0.00115 | 0.337 |
| CCACCGTCCC | 0.112 | 0.00491 | 0.00467 |
| CCCTCCCCTC | 0.142 | 0.00679 | 0.0129 |
| CCCTACCCCA | 0.11 | 0.00491 | 0.00395 |
| CCCCACTCCC | 0.157 | 0.00688 | 0.00216 |
| ACCGAAAAAA | 0.104 | 0.00949 | 0.0485 |
| ACCCCCCCCC | 0.143 | 0.00362 | 0.0018 |

| Sequence | binding signal [1] [relative 10-mer count] | binding signal [2] [relative 10-mer count] | binding signal [3] [relative 10-mer count] |
| --- | --- | --- | --- |
| ACAAAAAAAA | 0.179 | 0.0167 | 0.0899 |
| CCCCACCCTC | 0.21 | 0.00986 | 0.00599 |
| TGGGTATGAA | 0.14 | 0.192 | 0.00108 |
| ACCCTCCCCA | 0.105 | 0.00509 | 0.00515 |
| CTCCCCCCCA | 0.117 | 0.005 | 0.00587 |
| CCCTCTCCCC | 0.11 | 0.00564 | 0.00228 |
| CTCCTCCCCC | 0.119 | 0.00633 | 0.00216 |
| AAGTGTATCC | 0.292 | 0.241 | 0.00503 |
| CACGCCCCCC | 0.123 | 0.00454 | 0.00635 |
| CCCCACGCCC | 0.235 | 0.00853 | 0.00395 |
| CAAAAAAAAC | 0.123 | 0.00243 | 0.0838 |
| CCCCACCCGC | 0.186 | 0.00651 | 0.003 |
| TCCCACCCCA | 0.147 | 0.00564 | 0.00372 |
| GACCCACCCC | 0.124 | 0.00427 | 0.0018 |
| ACCCACCCCA | 0.167 | 0.00798 | 0.00515 |
| CTTCATACAC | 0.291 | 0.384 | 0.00132 |
| CCACCCACCC | 0.415 | 0.0173 | 0.00587 |
| AAACAAGCAG | 0.212 | 0.00908 | 0.149 |
| CACCCCCCAC | 0.248 | 0.0103 | 0.00527 |
| CCCACCACCG | 0.12 | 0.00514 | 0.00503 |
| CAACCCCCAC | 0.108 | 0.00417 | 0.00216 |
| GGTGGGTGGA | 0.13 | 0.00615 | 0.00611 |
| CCTCCGCCCC | 0.161 | 0.00789 | 0.003 |
| CAAAAAAACA | 0.365 | 0.00349 | 0.263 |
